This is a sample that favours compounds with a hit; in the whole collection about 6.2% have one here.
HT1080 IDH1KD tx: toxicity to HT-1080 IDH1 knockdown cells (counter line). HT-1080 IDH1 knockdown viability, ATP luminescence, 48 h. Potency, µM (top dose mostly 46.1 µM), inactives show top-dose activity, negative = toxicity, usual class: cytotoxic. 360,000 tested, 2% active. AID 686971;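 further: 0% = DMSO wells and -100% = cell-free medium wells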
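Using the IDH1-knockdown HT-1080 line run in the same batch and compound series as the NT line, viability after 48 h at 37 °C was determined by CellTiter-Glo luminescence and expressed as % activity.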
ATXN2 expr inh: inhibitors of ATXN2 expression | HEK-293 ATXN2-luciferase reporter, luminescence, 24 h | Potency, µM (series often up to 57 µM), without a hit: at the highest dose activity change, negative = inhibition, actives largely listed as inhibitors | 360,000 tested, 0.72% active | AID 1745845; further: on the % scale 0 is the no-effect control and ±100 the full control effect; nearly all actives have a fitted effect of over 55% in size
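qHTS (up to 57 uM final) was run with 24 h compound exposure of reporter cells at 37 °C. Each well was multiplexed: SteadyGlo luminescence measured ATXN2-luciferase expression after a fluorogenic Gly-Phe-AFC viability readout (25 uM final).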
KB-3-1 cytotox: KB-3-1 parental cell cytotoxicity; KB-3-1 viability, CellTiter-Glo ATP luminescence, 72 h; Potency, µM (top dose mostly 46.1 µM), hits mostly cytotoxic; 400,000 tested, 1.4% active; further: on the % scale 0 is the no-effect control and ±100 the full control effect; nearly all actives have a fitted effect of over 60% in size
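Multi-concentration cytotoxicity screen in KB-3-1 cells grown in DMEM lacking phenol red with 10% FBS. After 72 h at 37 °C with compound, ATP-dependent luminescence was recorded.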
KB-V1 cytotox: kills drug-selected multidrug resistant KB-V1 cells | Potency, µM (highest dose often 46.1 µM), actives largely listed as cytotoxic | KB-V1 MDR cells viability, CellTiter-Glo, 72 h | AID 1347076 | 400,000 tested, 3.4% active; further: on the % scale 0 is the no-effect control and ±100 the full control effect; nearly all actives have a fitted effect of over 60% in size
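qHTS viability screen in drug-selected KB-V1 MDR cells: 72 h compound treatment at 37 degrees C, ATP luminescence end point.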
HT1080-NT tox: kills 2HG-producing HT-1080-NT fibrosarcoma cells; HT-1080-NT fibrosarcoma viability, CellTiter-Glo ATP luminescence, 48 h; Potency, µM (doses to about 46.1 µM), for the others: at the top dose activity, negative = less viability, most hits filed as cytotoxic; 360,000 tested, 1.6% active; AID 686970;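 further: NT is the 2HG producing partner of a matched IDH1 knockdown line; 0% = DMSO-treated cells and -100% = media-only wells without cells; nearly all actives have a fitted effect of over 55% in size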
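Compounds were tested in concentration-response format on HT-1080-NT cells for 48 hours at 37 degrees C. Cell viability came from CellTiter-Glo luminescence; curves were classified by r2, response magnitude and activity.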
ATXN viability: viability counter-screen for ATXN expression inhibitors | 400,000 tested, 0.49% active | Potency, µM (highest dose often 56.7 µM), hits mostly cytotoxic | AID 651635 | S2 cells (HEK-293 line with an ATXN2-luciferase reporter) viability, CellTiter-Fluor protease fluorescence, 24 h; further: nearly all actives have a fitted effect of over 40% in size
The depositor's hits bear a star; i = inactive; ? = inconclusive; . = no result shown; [ ] = dose if it differs, or a comment. The call rests on the fitted dose curve; in most records, active means well fitted curve in the direction sought with a large enough effect; inconclusive means small, poorly fitted or top-dose-only effect, or another doubt; inactive means no such curve, though single readings can be large; an effect the other way counts as inactive or inconclusive. Potency means the concentration at half of the fitted maximal effect.

SMILES	HT1080 IDH1KD tx	ATXN2 expr inh	KB-3-1 cytotox	KB-V1 cytotox	HT1080-NT tox	ATXN viability
COc1cccc(CNc2nc3cc(-c4ccccc4)sc3c(=O)n2C)c1OC	?	?	23.1µM*	i	?	?
NC(=S)N/N=C\c1ccc(-c2cccc(Cl)c2Cl)o1	-14.4%	57.5%	5.8µM*	1.3µM*	-29.1%	i
O=C(/C=C/c1c[nH]c2ccccc12)c1ccccc1	-15.9%	83.1%	i	i	1.5%	i
CCOc1ccc(NC(=O)c2ccc(F)c(S(=O)(=O)N3CCN(c4ccccn4)CC3)c2)cc1	?	-3.6%	i	2.31µM*	-18.4%	i
Cc1ccc(C(=O)Nc2cccc(S(=O)(=O)N3CCCCC3)c2)cc1[N+](=O)[O-]	-23.4%	?	20.6µM*	?	-5.0%	?
CC(=O)N1CCCc2cc(S(=O)(=O)N3CCC(C(=O)NCCC(C)C)CC3)ccc21	.	6.0%	i	i	.	i
O=C(NNC(=S)Nc1ccc(Br)cc1)c1ccc(N2CCOCC2)c([N+](=O)[O-])c1	-2.7%	-7.1%	i	i	-5.3%	i
CCN(CC)c1ccc(NS(=O)(=O)c2ccc(-c3coc(C)n3)cc2)c(C)c1	.	-22.0%	i	?	.	i
COC(=O)N1C(=O)[C@](c2ccc(Cl)cc2)(C(C)C)N1C(=O)OC	-12.5%	?	i	i	-24.3%	31.6µM*
CCOc1ccc(N(CC)C(=O)CSc2n[nH]c(-c3ccccc3)n2)cc1	.	.	i	?	.	.
C(=C\c1ccc2ccccc2n1)/c1cccnc1	.	.	?	i	.	.
O=c1cc(-c2ccc(O)c(O)c2)oc2c1ccc1ccccc12	-17.9%	?	i	i	11.5%[9.24 µM]	i
O=C(OCc1ccccc1F)c1cc([N+](=O)[O-])ccc1N1CCOCC1	-3.7%	0.1%	i	18.4µM*	0.0%	?
CCOC(=O)COc1ccccc1/C=C\[N+](=O)[O-]	2.91µM*	?	9.2µM*	14.6µM*	8.2µM*	.
CCC(=O)Nc1cc(-c2nn(C)c(=O)c3ccccc23)ccc1N1CCOCC1	12.8%	1.3%	i	i	0.9%	i
CCOc1ccc2[nH]c(=O)c(CN(Cc3cccs3)Cc3nnnn3C(C)(C)C)cc2c1	?	?	i	20.6µM*	?	?
Cc1ccc(-c2cc(C(=O)N/N=C/c3c[nH]c4ccccc34)[nH]n2)cc1	2.91µM*	-10.0%	5.17µM*	10.3µM*	?	i
Cc1ccc(NS(=O)(=O)c2cc3c4c(cccc4c2)C(=O)NC3=O)cc1C	5.17µM*	?	14.6µM*	?	7.31µM*	i
Cc1ccc(-n2[nH]c(C)c(/C=N/n3c(C)nc4ccccc4c3=O)c2=O)cc1	11.2µM*	-22.9%	i	?	17.8µM*	i
O=S(=O)(Nc1nc2ccccc2nc1N1CCc2ccccc2C1)c1ccc(Br)cc1	?	16.6%	?	i	-19.7%	i
CC(/C=N/NC(=O)c1ccncc1)=C\c1ccccc1	?	7.5%	i	i	-1.0%	i
O=C(CSc1nnc(-c2cccs2)o1)Oc1ccc(Cl)cc1	.	.	i	i	.	.
Cn1c(Oc2ccc(F)cc2)nc2c1c(=O)n(Cc1ccccc1Cl)c(=O)n2C	.	-2.3%	?	10.3µM*	.	i
Cc1c(Cl)cccc1NC(=O)Nc1cnccn1	-1.5%	9.2%	16.4µM*	?	2.4%	i
CCN1CCCC1CN(Cc1cc2ccc(C)cc2[nH]c1=O)C(=S)Nc1ccc(OC)cc1 (centres undefined)	?	-5.2%	?	?	?	?
N#Cc1nc(N2CCCCC2)nc(N2CCCCC2)n1	.	.	i	i	.	.
O=C(CCS(=O)(=O)c1ccccc1)Nc1nc2ccc(F)cc2s1	-10.4%	-11.1%	?	i	-14.6%	i

Bioassay records as filed in PubChem BioAssay.
